Screening results (PubChem)
HCV inhibitor – qHTS Assay for Inhibitors of Hepatitis C Virus (HCV); Huh7.5.1 HCVcc-Cre infection, luciferase reporter, 44 h; Potency, µM (top dose mostly 41.8 µM), inactives show top-dose activity change, negative = inhibition, usual class: inhibitors; 340,000 compounds, 3.4% hits; further: potency means the concentration at half of the fitted maximal effect; on the % scale 0 is the no-effect control and ±100 the full control effect
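Cells seeded at 1,000/well and cultured 4 h, then compounds added followed by HCVcc-Cre virus (~0.5 moi). After 44 h further culture, luciferase substrate was added, plates held 15 min at room temperature, and luminescence read for 15 sec.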
Pf growth 48h – Primary qHTS for delayed death inhibitors of the malarial parasite plastid, 48 hour incubation; P. falciparum luciferase growth in erythrocytes, 48 h; Potency, µM (doses to about 28.7 µM), for inactives: at the top dose activity change, negative = inhibition, usual class: inhibitors; 310,000 compounds, 5.9% hits; AID 504832, 2011; further: potency means the concentration at half of the fitted maximal effect; on the % scale 0 is the no-effect control and ±100 the full control effect
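A one-generation exposure of luciferase-tagged malaria parasites in RPMI 1640/Albumax erythrocyte culture, 37 C and 5% CO2. Inhibition is inferred from decreased luminescence after adding detection reagent.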
Pf growth 96h – Primary qHTS for delayed death inhibitors of the malarial parasite plastid, 96 hour incubation | P. falciparum luciferase reporter growth, 96 h | Potency, µM (highest dose often 28.7 µM), without a hit: top-dose activity change, negative = inhibition, actives largely listed as inhibitors | 320,000 compounds, 6.9% hits; further: potency means the concentration at half of the fitted maximal effect; on the % scale 0 is the no-effect control and ±100 the full control effect
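Parasite growth measured via integrated firefly luciferase reporter in P. falciparum. Infected erythrocytes at 2% hematocrit, 0.05% parasitemia final were treated 96 hours at 37 C under 5% CO2, and luminescence was read.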
HCMV antiviral – qHTS Assay for inhibitors of the human cytomegalovirus (HCMV); HFF cells, HCMV-luciferase reporter, 72 h; stronger effect = lower value; activity change, negative = inhibition, % at 57.5 µM; 410,000 compounds, 4.5% hits; in the data active means activity change below about -60%; inconclusive means no clear call, values can overlap the other calls; inactive means above about -39%; further: on the % scale 0 is the no-effect control and ±100 the full control effect
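Steps: HFFs plated, 16 h 37C; compounds added; HCMV-luciferase added to MOI 1 PFU/cell; 72 h 37C; OneGlo reagent, 5 min room temperature; luminescence read, normalized to controls.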
Sm TGR block – qHTS Assay for the Inhibitors of Schistosoma Mansoni Peroxiredoxins | Potency, µM (doses to about 114 µM), for the others: at the top dose activity change, negative = inhibition, hits mostly inhibitors | purified TGR, DTNB reduction, TNB absorbance 405 nm | Schistosoma mansoni thioredoxin glutathione reductase (TGR), Q962Y6 | 360,000 compounds, 3% hits; further: potency means the concentration at half of the fitted maximal effect; on the % scale 0 is the no-effect control and ±100 the full control effect; nearly all actives have a fitted effect of over 60% in size
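First, TGR (20 nM dispensed) and NADPH were mixed with compound. Second, a 15 min room-temperature incubation followed. Third, further NADPH and then DTNB were added to start the reaction. Finally, TNB absorbance was monitored kinetically.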
SARS PLP yeast – qHTS of Yeast-based Assay for SARS-CoV PLP | S. cerevisiae expressing SARS-CoV PLpro, growth rescue | Potency, µM (series often up to 32.9 µM), for the others: top-dose activity, positive = growth rescue, usual class: activators | 330,000 compounds, 0.19% hits; calls by dose curve; further: potency means the concentration at half of the fitted maximal effect; 0% is about no effect; nearly all actives have a fitted effect of over 55% in size
* = called active by the depositor. This is a sample that favours compounds with a hit; in the whole collection about 15% have one here. Unless noted, the call rests on the fitted dose curve; in most records, active means well fitted curve in the direction sought with a large enough effect; inconclusive means small, poorly fitted or top-dose-only effect, or another doubt; inactive means no such curve, though single readings can be large; an effect the other way counts as inactive or inconclusive.

How did CCOc1ccc2oc(C(=O)N(Cc3nnc(-c4ccccc4Cl)o3)C3CC3)c(C)c2c1 do in these assays?
HCV inhibitor: inconclusive; Pf growth 48h: 12µM*; Pf growth 96h: 8.3µM*; HCMV antiviral: -6; Sm TGR block: -1%; SARS PLP yeast: 4%

What do the screens show for `Nc1ccc(C(=O)N2CCN(S(=O)(=O)c3ccc4c(c3)OCCCO4)CC2)cc1[N+](=O)[O-]`?
HCV inhibitor: inconclusive; Pf growth 48h: inconclusive; Pf growth 96h: inconclusive; HCMV antiviral: inconclusive; Sm TGR block: 0%; SARS PLP yeast: -2%

Results for Cc1ccccc1NC(=O)CN(c1ccc(Cl)cc1Cl)S(=O)(=O)c1ccccc1 ?
HCMV antiviral: -11; Sm TGR block: 4%

How did Cc1ccc(O)c(-c2cc(-c3ccc(F)cc3)no2)c1 do in these assays?
HCV inhibitor: 5%; Pf growth 48h: 10µM*; Pf growth 96h: inconclusive; HCMV antiviral: 91; Sm TGR block: 3%; SARS PLP yeast: -3%

Results for O=C(NCC(c1ccccc1Cl)N1CCCC1)C1CCN(C(=O)Nc2ccccc2)CC1 (centres undefined) ?
HCV inhibitor: -11%; Pf growth 48h: inconclusive; Pf growth 96h: inconclusive; HCMV antiviral: -27; Sm TGR block: -23%; SARS PLP yeast: 10%

What do the screens show for `C/C(=N\NC(=O)c1cccc2ccccc12)c1ccccn1`?
HCV inhibitor: 5µM*; Pf growth 48h: inconclusive; Pf growth 96h: 2.1µM*; HCMV antiviral: -96*; Sm TGR block: 0%; SARS PLP yeast: 2%

What do the screens show for `CCOc1cc(CN2CCC(n3nccc3NC(=O)C3CC3)CC2)ccc1O`?
HCV inhibitor: 9%; Pf growth 48h: 14%; Pf growth 96h: 3%; HCMV antiviral: 0; Sm TGR block: 40µM*; SARS PLP yeast: -4%

What do the screens show for `S=C(NCc1cccs1)Nc1cccc(Cl)c1Cl`?
HCV inhibitor: -22%; Pf growth 48h: 25%; Pf growth 96h: -6%; HCMV antiviral: -79*; Sm TGR block: inconclusive; SARS PLP yeast: inconclusive

How did O=C(/C=C/c1ccco1)Nc1ccc2c(c1)OCCO2 do in these assays?
HCV inhibitor: -27%; Pf growth 48h: inactive; Pf growth 96h: 187%; HCMV antiviral: -17; Sm TGR block: 20µM*; SARS PLP yeast: -2%

How did O=C(Cc1cccc2ccccc12)NCCc1ccccc1 do in these assays?
HCV inhibitor: 10%; Pf growth 48h: -27%; Pf growth 96h: -23%; HCMV antiviral: inconclusive; Sm TGR block: -8%; SARS PLP yeast: -1%

Results for CCCCn1c(O)c(N=NC(=O)c2ccncc2)c2cc(Br)ccc21 ?
HCV inhibitor: -2%; Pf growth 48h: -16%; Pf growth 96h: inconclusive; HCMV antiviral: -26; Sm TGR block: 5%; SARS PLP yeast: 0%

What do the screens show for `Cc1cc(C)cc(NC(=O)c2ccc(S(=O)(=O)N(C)CC3CCCO3)cc2)c1` (centres undefined)?
HCV inhibitor: -20%; Pf growth 48h: inconclusive; Pf growth 96h: 2.6µM*; HCMV antiviral: 9; Sm TGR block: 10%; SARS PLP yeast: -2%

How did Cc1cc(-c2ccc(C(C)C)c(S(=O)(=O)N3CCN(c4ccccc4)CC3)c2)on1 do in these assays?
HCV inhibitor: inconclusive; Pf growth 48h: inconclusive; Pf growth 96h: inconclusive; HCMV antiviral: -29; Sm TGR block: 7%; SARS PLP yeast: 1%

What do the screens show for `CC1CC(C)(C)CC2(C1)NC(=O)N(CC(=O)N1CCN(S(=O)(=O)c3cccs3)CC1)C2=O` (centres undefined)?
HCV inhibitor: 17%; Pf growth 48h: 9.3µM*; Pf growth 96h: inconclusive; HCMV antiviral: -10; Sm TGR block: 1%; SARS PLP yeast: -9%

Results for Cc1cccc2sc(NNC(=O)c3cc(-c4cccs4)nc4ccccc34)nc12 ?
HCV inhibitor: inconclusive; Pf growth 48h: inconclusive; Pf growth 96h: 4.1µM*; HCMV antiviral: -68*; Sm TGR block: -15%; SARS PLP yeast: 14%

Results for CCOC(=O)C1=C(C)NC(=O)CC1c1cc(OC)c(OC)cc1Br (centres undefined) ?
HCV inhibitor: 9%; Pf growth 48h: 0.47µM*; Pf growth 96h: inconclusive; HCMV antiviral: 0; Sm TGR block: -7%; SARS PLP yeast: 4%

How did Cn1nc([N+](=O)[O-])nc1Oc1ccc(C(C)(C)C)cc1 do in these assays?
HCV inhibitor: inconclusive; Pf growth 48h: inconclusive; Pf growth 96h: 0%; HCMV antiviral: -36; Sm TGR block: -2%; SARS PLP yeast: inconclusive

How did NC1=NC(=O)C(c2ccccc2)(c2ccccc2)S1 do in these assays?
HCV inhibitor: 20%; HCMV antiviral: -31

How did CCCC1=Nc2cc(C(=O)NC3CCCCC3)ccc2Sc2ccc(C)cc21 do in these assays?
HCMV antiviral: -91*; Sm TGR block: 1%

Results for COc1ccccc1CNC(=O)c1ccc(-c2nc(CS(=O)c3ccc(C)cc3)c(C)o2)cc1 (centres undefined) ?
HCMV antiviral: 0; Sm TGR block: 13µM*

Results for Cc1oc2c(c1C(=O)c1ccc(Cl)cc1)C(=O)C(=O)c1ccccc1-2 ?
HCV inhibitor: 10µM*; Pf growth 48h: inconclusive; Pf growth 96h: inconclusive; HCMV antiviral: inconclusive; Sm TGR block: inconclusive; SARS PLP yeast: -20%

Results for COc1ccc(NC(=O)Cn2ncc(Cl)c(Cl)c2=O)cc1S(=O)(=O)N1CCOCC1 ?
HCV inhibitor: 8.9µM*; Pf growth 48h: inconclusive; Pf growth 96h: inconclusive; HCMV antiviral: -100*; Sm TGR block: 10µM*; SARS PLP yeast: -11%

Results for COc1cc(NC(=O)c2ccc(Cl)cc2)c(OC)cc1NC(=O)CN1CCOCC1 ?
HCV inhibitor: -11%; Pf growth 48h: -9%; HCMV antiviral: 19; Sm TGR block: -8%; SARS PLP yeast: -6%

Results for O=C(O)c1ccccc1-c1noc(-c2ccccc2F)n1 ?
Pf growth 48h: inconclusive; Pf growth 96h: inconclusive; Sm TGR block: -2%; SARS PLP yeast: 0%

How did CNC[C@H]1OCc2ccccc2-c2ccccc2C(=O)N([C@H](C)CO)C[C@H]1C do in these assays?
HCMV antiviral: 16

What do the screens show for `COc1cc(OC)cc(C(=O)N2CCN(c3ccccc3F)CC2)c1`?
HCV inhibitor: inconclusive; Pf growth 48h: -13%; HCMV antiviral: -35; Sm TGR block: 20%; SARS PLP yeast: 8%

How did CCc1cc(C(=O)NCC(c2ccco2)N2CCCCC2)sc1C (centres undefined) do in these assays?
HCV inhibitor: -22%; Pf growth 48h: 9.3µM*; Pf growth 96h: 5.9µM*; HCMV antiviral: inconclusive; Sm TGR block: -22%; SARS PLP yeast: -1%
